Results taken from PubChem BioAssay.
Calls of active or inactive are those of the source.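 How the source made its calls, unless noted: active means inhibition of the reporter signal at or above 50%; inactive means inhibition below 50%.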

Columns and labels:
[1] = inhibitors of TNFa-induced NFkB p65 translocation, primary screen, imaging, HUVEC, MLSMR starter and 10KST1 sets (AID 438;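 active means inhibition above 20% together with a positive visual image hit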;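 further: compound added about 3h40 before a 20 min TNFalpha stimulation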;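 on inhibition: signal is the nuclear over cytoplasmic p65 intensity ratio per well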); conditions: HUVEC TNFa-induced p65 nuclear translocation; cell count: measured here: nuclei count (cytotoxicity indicator), at 2.08 µM; inhibition: at 2 µM, stronger effect = higher value, 0% TNFa-plus-vehicle, 100% no-TNFa wells
[2] = reduction of polyQ htt aggregates in cells – imaging, exon1htt(103Q)mCFP cells, high-content imaging, primary screen (AID 483;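 active means visual image review flags a hit and inhibition of aggregation exceeds 20%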;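 further: compound exposure lasted 3 days before fixation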;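 on nuclei count: percent of the per-plate median nuclei count of sample wells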); conditions: exon1htt(103Q)mCFP cell line, aggregate imaging, at 2 µM; inhibition of aggregation: stronger effect = higher value; nuclei count: measured here: cell count, toxicity
[3] = endothelial E-selectin expression blockers – imaging, HUVEC, immunofluorescence, MLSMR starter and 10KST1 sets, primary screen (AID 487;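 active means visually confirmed hit in the image check and inhibition above 20%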;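 on inhibition: signal is fraction of cell area covered by stained E-selectin grains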;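 on nuclei count: 100% = median nuclei count of all wells on the same plate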); conditions: HUVEC TNFalpha-induced E-selectin immunofluorescence imaging, at 2 µM; inhibition: stronger effect = higher value; nuclei count: measured here: cell number, toxicity
[4] = molecular target: Voltage-gated potassium channel subunit beta-2 (Rattus norvegicus) (UniProt P62483); assay: inhibitors of rat Kvbeta2 reductase activity – biochemical, NADPH fluorescence, primary screen (AID 622;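 active means fluorescence slope higher than the sample average by over 3 SD, cut at about -0.22 in these data, passing the limit was not always enough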;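 further: slope of raw intensity against log time taken from 70 to 1610 s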); conditions: recombinant KvBeta, 4-cyanobenzaldehyde reduction, at 10 µM, stronger effect = higher value
[5] = molecular target: Voltage-gated potassium channel subunit beta-2 (Rattus norvegicus) (UniProt P62483); assay: enhancers of rat Kvbeta2 NADPH turnover – biochemical, NADPH fluorescence, primary screen (AID 623;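 active means NADPH fluorescence slope more negative than the mean of all samples by about 3 SD, 99.7% confidence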;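 further: fluorescence intensity change per second fitted from 20 to 320 s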); conditions: Recombinant KvBeta, NADPH fluorescence decrease slope, 10 min; at 10 µM; stronger effect = lower value
[6] = molecular target: Alpha-2C adrenergic receptor (Homo sapiens) (UniProt P18825); assay: compounds altering alpha2C-coupled GIRK flux – cell-based, HEK293 alpha2C/GIRK1/2, thallium flux, primary screen (AID 624;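 active means fluorescence slope after compound addition differing from the mean of all screened samples at 99.7% confidence, in either direction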;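 further: slope of fluorescence ratio to pre-addition baseline per second over 15 to 24 s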); conditions: thallium flux BTC fluorescence, at 10 µM, actives lie on both sides
[7] = blockers of RIG-like receptor reporter activation – cell-based, Sendai virus stimulus, luciferase, 10K MLSCN set, TLR/RLR signaling modifier project, primary screen (AID 602276;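 active means inhibition at or above 50% at 10 µM; inactive means inhibition below 50%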;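 further: firefly luciferase from ISG56 promoter only with Renilla not read in this screen; 0% = Sendai virus plus DMSO and 100% = medium plus DMSO without virus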); conditions: HEK293 RL24 IRF3 luciferase reporter, at 10 µM, stronger effect = higher value
[8] = TLR3 IRF3 reporter activation blockers – cell-based, poly I:C stimulus, luciferase, 10K MLSCN set, primary screen (AID 602277); conditions: HEK293-TLR3 RL24 IRF3 luciferase reporter, at 10 µM, stronger effect = higher value

Chain of Alpha-2C adrenergic receptor (Homo sapiens) (P18825 whole entry, looked up): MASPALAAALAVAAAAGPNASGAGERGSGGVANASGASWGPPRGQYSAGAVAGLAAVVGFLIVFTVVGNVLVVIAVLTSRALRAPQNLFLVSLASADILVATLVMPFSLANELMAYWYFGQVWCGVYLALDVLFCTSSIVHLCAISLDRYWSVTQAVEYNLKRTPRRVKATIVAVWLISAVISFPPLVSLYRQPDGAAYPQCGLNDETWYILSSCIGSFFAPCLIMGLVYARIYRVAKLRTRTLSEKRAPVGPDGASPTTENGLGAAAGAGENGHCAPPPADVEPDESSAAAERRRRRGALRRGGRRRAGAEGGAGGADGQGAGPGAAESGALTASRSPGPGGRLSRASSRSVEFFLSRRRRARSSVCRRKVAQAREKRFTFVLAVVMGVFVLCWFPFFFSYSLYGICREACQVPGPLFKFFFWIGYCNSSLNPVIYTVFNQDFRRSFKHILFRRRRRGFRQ
Chain of Voltage-gated potassium channel subunit beta-2 (Rattus norvegicus) (P62483 whole entry, looked up): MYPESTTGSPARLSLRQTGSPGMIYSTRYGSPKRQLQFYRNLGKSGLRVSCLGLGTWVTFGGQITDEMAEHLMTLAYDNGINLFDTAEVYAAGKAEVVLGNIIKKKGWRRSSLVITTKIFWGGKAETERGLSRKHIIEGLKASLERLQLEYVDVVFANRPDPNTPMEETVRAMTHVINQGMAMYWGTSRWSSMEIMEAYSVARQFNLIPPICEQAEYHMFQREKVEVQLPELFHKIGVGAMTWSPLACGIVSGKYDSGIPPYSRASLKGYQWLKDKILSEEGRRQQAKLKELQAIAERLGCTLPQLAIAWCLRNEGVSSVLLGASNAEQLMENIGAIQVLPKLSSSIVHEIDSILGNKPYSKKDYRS

Row | Structure (SMILES) | cell count [1] | inhibition [1] | inhibition of aggregation [2] | nuclei count [2] | inhibition [3] | nuclei count [3] | fluorescence slope [4] | NADPH fluorescence slope [5] | slope [6] | inhibition [7] | inhibition [8]
1 | O=c1cnnc(NCc2ccccc2)[nH]1 | 696 | -11.2% (inactive) | 9.3% (inactive) | 99.5% | -32.9% (inactive) | 105% | -0.418 (inactive) | -2.6e-05 (inactive) | 0.00324 (inactive) | 1.13% (inactive) | 8.35% (inactive)
2 | COC(=O)c1ccc(NC(=O)C(C)N2C(=O)c3ccccc3C2=O)cc1 (stereo not drawn) | 593 | -1.8% (inactive) | -7.5% (inactive) | 103% | -39.9% (inactive) | 108% | -0.614 (inactive) | 5.9e-06 (inactive) | 0.0058 (inactive) | -2.42% (inactive) | 3.26% (inactive)
3 | COCCOC(=O)C1=C(C)NC(=O)CC1c1cc2c(cc1Br)OCO2 (stereo not drawn) | 424 | 4.1% (inactive) | 16.1% (inactive) | 104% | -12.8% (inactive) | 95.1% | -0.395 (inactive) | -2.8e-05 (inactive) | 0.0043 (inactive) | 17.3% (inactive) | 16.1% (inactive)
4 | CCCN1CC23C=CC(O2)C(C(=O)O)C3C1=O (stereo not drawn) | 833 | -8.7% (inactive) | -27.3% (inactive) | 109% | -58.4% (inactive) | 124% | -0.518 (inactive) | -8.6e-07 (inactive) | 0.00688 (inactive) | 6.27% (inactive) | 15.9% (inactive)
5 | CC1CN(c2nc3ccccc3nc2C(C#N)C(=O)NCc2ccc3c(c2)OCO3)CC(C)O1 (stereo not drawn) | 340 | 4.7% (inactive) | 11.1% (inactive) | 83.9% | -24.9% (inactive) | 81.7% | -0.347 (inactive) | -5.3e-05 (inactive) | 0.00757 (inactive) | 18.7% (inactive) | 14.5% (inactive)
6 | CCOc1ccc(N(CC(=O)NCc2cccc(OC)c2)S(=O)(=O)c2c(C)noc2C)cc1 | 362 | -3.2% (inactive) | 18.9% (inactive) | 95% | -114% (inactive) | 104% | -0.415 (inactive) | 1.6e-05 (inactive) | 0.00505 (inactive) | -5.75% (inactive) | -5.65% (inactive)
7 | CC(=O)c1ccccc1OCCn1nnc(-c2ccc(C)cc2)n1 | 556 | -13.7% (inactive) | -20.1% (inactive) | 106% | -24.2% (inactive) | 109% | -0.487 (inactive) | -5.6e-05 (inactive) | 0.0055 (inactive) | 12.9% (inactive) | 14% (inactive)
8 | O=C(Oc1ccccc1)c1cccc(COC(=O)c2cnccn2)c1 | 385 | -1.6% (inactive) | 7.9% (inactive) | 103% | 20.7% (inactive) | 105% | -0.425 (inactive) | -5.1e-05 (inactive) | 0.00507 (inactive) | 5.8% (inactive) | 3.65% (inactive)
9 | O=C(CN1CCC(c2nc3ccccc3s2)CC1)NCc1cccs1 | 699 | -1% (inactive) | 12.8% (inactive) | 87.9% | -4.6% (inactive) | 103% | -0.604 (inactive) | -3.9e-05 (inactive) | 0.00309 (inactive) | -1.46% (inactive) | -58.5% (inactive)
10 | O=C(CSCCSCC(=O)c1ccco1)c1ccco1 | 594 | -6.1% (inactive) | -12% (inactive) | 84.7% | -44.4% (inactive) | 138% | -0.421 (inactive) | -6.5e-05 (inactive) | 0.00644 (inactive) | 7.09% (inactive) | 7.22% (inactive)
11 | CC(C)CC(=O)Nc1ccccc1-c1nnn(CC(=O)N2CCOCC2)n1 | 739 | -6.7% (inactive) | 1.9% (inactive) | 112% | 25.9% (inactive) | 106% | -0.497 (inactive) | -6.6e-05 (inactive) | 0.00487 (inactive) | 7.19% (inactive) | 13.9% (inactive)
12 | Cc1nc2ccccc2c(=O)n1CC(=O)N1CCOCC1 | 558 | -17.1% (inactive) | 11.6% (inactive) | 78.3% | 22.8% (inactive) | 89.9% | -0.503 (inactive) | -4.9e-05 (inactive) | 0.00461 (inactive) | 14.1% (inactive) | 13.2% (inactive)
13 | Cc1nc2ccc(S(=O)(=O)NC(C(=O)NCc3cccs3)C(C)C)cc2s1 (stereo not drawn) | 332 | -8.3% (inactive) | 24.4% (inactive) | 88.7% | -28.8% (inactive) | 106% | -0.612 (inactive) | -5.2e-05 (inactive) | 0.00687 (inactive) | -5.51% (inactive) | 14.4% (inactive)
14 | Cc1ccc(NC(=O)C2CC=CCC2C(=O)N2CCCCC2)cc1 (stereo not drawn) | 636 | -23.5% (inactive) | -67% (inactive) | 66.9% | -9.5% (inactive) | 94.3% | -0.499 (inactive) | -2.1e-05 (inactive) | 0.00665 (inactive) | -0.377% (inactive) | 26.9% (inactive)
15 | O=C(COC(=O)c1ccccc1Oc1ccccc1)NC1CCS(=O)(=O)C1 (stereo not drawn) | 33 | 74.9% (active) | 0% (inactive) | 95.2% | -124% (inactive) | 116% | -0.521 (inactive) | -1.6e-05 (inactive) | 0.00666 (inactive) | 8.04% (inactive) | -20% (inactive)
16 | Cc1cccc(Cc2nnc(NC(=O)c3cccc(S(=O)(=O)N4CCOCC4)c3)s2)c1 | 424 | -5.5% (inactive) | -0.5% (inactive) | 106% | 0.9% (inactive) | 126% | -0.422 (inactive) | -7.5e-06 (inactive) | 0.00421 (inactive) | 14.3% (inactive) | 30.6% (inactive)
17 | COc1ccc(CN(CC(=O)NCc2ccco2)C(=O)CCC(=O)Nc2nccs2)cc1 | 438 | 3.6% (inactive) | -4.3% (inactive) | 102% | -24.4% (inactive) | 114% | -0.403 (inactive) | -3.8e-05 (inactive) | 0.00588 (inactive) | 11.3% (inactive) | 12.7% (inactive)
18 | Cc1cnc(NC(=O)CSc2nnc(COc3c(C)cccc3C)o2)s1 | 628 | 10.9% (inactive) | -2.5% (inactive) | 103% | -22.4% (inactive) | 121% | -0.537 (inactive) | -4.4e-05 (inactive) | 0.00686 (inactive) | 12.1% (inactive) | 39% (inactive)
19 | Cc1nc2ccc(Br)cn2c1NC(C)(C)C | 209 | 12.8% (inactive) | -17.9% (inactive) | 103% | -2.7% (inactive) | 102% | -0.531 (inactive) | -2.1e-05 (inactive) | 0.00552 (inactive) | -1.2% (inactive) | 3.15% (inactive)
20 | Cc1ccc(S(=O)(=O)N2CCC(C(=O)N3CCC[C@H]3C(=O)NCc3ccccc3)CC2)cc1 | 340 | 3.6% (inactive) | -6.4% (inactive) | 108% | -35% (inactive) | 133% | -0.453 (inactive) | 8.3e-05 (inactive) | 0.00735 (inactive) | 13.5% (inactive) | 23.1% (inactive)
21 | COc1cccc(-n2c(SCC(=O)N3CCCC3)nc3c([nH]c4ccccc43)c2=O)c1 | 493 | -5.9% (inactive) | 0.6% (inactive) | 75.6% | 5.4% (inactive) | 91.8% | -0.544 (inactive) | -1.5e-05 (inactive) | 0.00652 (inactive) | -9.13% (inactive) | 55.5% (active)
22 | CC(C)(C)n1nnnc1CN1CCC(NC(=O)NC2CCCCC2)CC1 | 345 | -18.5% (inactive) | 10.8% (inactive) | 93% | -45.9% (inactive) | 115% | -0.324 (inactive) | 9.8e-06 (inactive) | 0.00372 (inactive) | 11% (inactive) | 18.5% (inactive)
23 | CCSc1nnc(NC(=O)CSc2nnc(Cc3cccn3C)n2-c2ccc(C)cc2)s1 | 601 | -12.3% (inactive) | -2.6% (inactive) | 112% | 16.8% (inactive) | 75.5% | -0.596 (inactive) | 1.3e-06 (inactive) | 0.00655 (inactive) | 3.74% (inactive) | 10.5% (inactive)
24 | Cc1ccccc1-c1nc(CS(=O)(=O)CC(=O)NCc2ccc3c(c2)OCO3)c(C)o1 | 676 | -0.6% (inactive) | -60.8% (inactive) | 115% | -6.5% (inactive) | 110% | -0.497 (inactive) | -2.5e-05 (inactive) | 0.0071 (inactive) | 24.2% (inactive) | 17% (inactive)
25 | Cc1nnc(SCC(=O)N2CCC(C(=O)Nc3nccs3)CC2)n1Cc1ccccc1 | 405 | 6.1% (inactive) | 8.5% (inactive) | 104% | 10.2% (inactive) | 100% | -0.604 (inactive) | -4.4e-05 (inactive) | 0.00447 (inactive) | 18.3% (inactive) | 17% (inactive)
26 | N/C(=N/O)c1nc(N2CCCCC2)nc(N2CCCCC2)n1 | 640 | -16.2% (inactive) | -135% (inactive) | 53.7% | -50.5% (inactive) | 81.9% | -0.498 (inactive) | 8.9e-06 (inactive) | 0.00632 (inactive) | 8.03% (inactive) | 24.6% (inactive)
27 | CCOC(=O)c1ccc(NC(=O)c2ccc(NS(C)(=O)=O)cc2)cc1 | 473 | -4.3% (inactive) | 8.8% (inactive) | 95.3% | 32.9% (inactive) | 95.1% | -0.401 (inactive) | 4e-05 (inactive) | 0.00834 (inactive) | 6.57% (inactive) | 11.9% (inactive)
28 | Cc1nc(-c2cccc(N)c2)cs1 | 726 | -11% (inactive) | -14.5% (inactive) | 77.8% | -35.4% (inactive) | 132% | -0.514 (inactive) | -1e-05 (inactive) | 0.00706 (inactive) | -3.62% (inactive) | -15.1% (inactive)
